According to the supplement of paper PMC8728848:
Only a selection was taken, and the strongest signals are over-represented in it overall.

How the values were obtained:
Assay in all cases: glycan array binding signal (z-score within array); higher = stronger binding
Conditions in all cases: glycan notation: IUPAC condensed, linker removed
[1] = molecular target: GlcNAc(b1-2)[GlcNAc(b1-4)]Man(a1-3)[GlcNAc(b1-4)][GlcNAc(b1-2)[GlcNAc(b1-6)]Man(a1-6)]Man(b1-4)GlcNAc(b1-4)[Fuc(a1-6)]GlcNAc
Method in brief: (§1)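 Arrays were curated from the Consortium for Functional Glycomics database, 3228 in total, and kept only where the protein sequence was available. Binding is expressed as a within-array Z-score. This score was averaged across arrays of the same protein sequence at different concentrations or buffers and across linkers, and negative values can be read as non-binding.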

[2] = molecular target: GlcNAc(b1-2)[GlcNAc(b1-6)]Man(a1-6)[GlcNAc(b1-2)Man(a1-3)]Man(b1-4)GlcNAc(b1-4)GlcNAc
Method in brief: as §1

[3] = molecular target: GlcNAc(b1-3)Gal(b1-3)GalNAc
Method in brief: as §1

[4] = molecular target: GlcNAc(b1-3)Gal(b1-4)GlcNAc(b1-3)Gal(b1-4)GlcNAc(b1-3)Gal(b1-4)GlcNAc(b1-3)Gal(b1-4)GlcNAc(b1-2)Man(a1-3)[GlcNAc(b1-3)Gal(b1-4)GlcNAc(b1-3)Gal(b1-4)GlcNAc(b1-3)Gal(b1-4)GlcNAc(b1-3)Gal(b1-4)GlcNAc(b1-2)Man(a1-6)]Man(b1-4)GlcNAc(b1-4)[Fuc(a1-6)]GlcNAc
Method in brief: as §1

[5] = molecular target: GlcNAc(b1-3)Gal(b1-4)GlcNAc(b1-3)Gal(b1-4)GlcNAc(b1-3)Gal(b1-4)GlcNAc(b1-3)Gal(b1-4)GlcNAc(b1-2)[GlcNAc(b1-3)Gal(b1-4)GlcNAc(b1-3)Gal(b1-4)GlcNAc(b1-3)Gal(b1-4)GlcNAc(b1-3)Gal(b1-4)GlcNAc(b1-6)]Man(a1-6)[GlcNAc(b1-3)Gal(b1-4)GlcNAc(b1-3)Gal(b1-4)GlcNAc(b1-3)Gal(b1-4)GlcNAc(b1-3)Gal(b1-4)GlcNAc(b1-2)Man(a1-3)]Man(b1-4)GlcNAc(b1-4)[Fuc(a1-6)]GlcNAc
Method in brief: as §1

[6] = molecular target: GlcNAc(b1-3)Gal(b1-4)GlcNAc(b1-6)[GlcNAc(b1-3)]Gal(b1-4)GlcNAc
Method in brief: as §1

[7] = molecular target: GlcNAc(b1-3)Man
Method in brief: as §1

[8] = molecular target: GlcNAc(b1-4)GlcNAc(b1-4)GlcNAc(b1-4)GlcNAc(b1-4)GlcNAc(b1-4)GlcNAc
Method in brief: as §1

[9] = molecular target: GlcNAc6S(b1-3)Gal(b1-4)GlcNAc
Method in brief: as §1

[10] = molecular target: Kdn(a2-6)Gal(b1-4)GlcNAc
Method in brief: as §1

[11] = molecular target: Man(a1-3)[Man(a1-6)]Man(a1-6)[Man(a1-3)]Man
Method in brief: as §1

[12] = molecular target: Man(b1-4)GlcNAc
Method in brief: as §1

[13] = molecular target: Neu5Ac(a2-3)Gal(b1-3)GalNAc(b1-4)[Neu5Ac(a2-3)]Gal(b1-4)Glc
Method in brief: as §1

[14] = molecular target: Neu5Ac(a2-3)Gal(b1-3)GlcNAc(b1-2)Man(a1-3)[Neu5Ac(a2-3)Gal(b1-3)GlcNAc(b1-2)Man(a1-6)]Man(b1-4)GlcNAc(b1-4)GlcNAc
Method in brief: as §1

[15] = molecular target: Neu5Ac(a2-3)Gal(b1-4)GlcNAc(b1-2)[Neu5Ac(a2-3)Gal(b1-4)GlcNAc(b1-6)]Man(a1-6)[Neu5Ac(a2-3)Gal(b1-4)GlcNAc(b1-2)Man(a1-3)]Man(b1-4)GlcNAc(b1-4)GlcNAc
Method in brief: as §1

[16] = molecular target: Neu5Ac(a2-3)Gal(b1-4)GlcNAc(b1-3)Gal(b1-4)GlcNAc(b1-3)Gal(b1-4)GlcNAc
Method in brief: as §1

[17] = molecular target: Neu5Ac(a2-3)Gal(b1-4)GlcNAc(b1-3)Gal(b1-4)GlcNAc(b1-3)[Neu5Ac(a2-3)Gal(b1-4)GlcNAc(b1-3)Gal(b1-4)GlcNAc(b1-6)]GalNAc
Method in brief: as §1

[18] = molecular target: Neu5Ac(a2-3)Gal(b1-4)GlcNAc(b1-6)GalNAc
Method in brief: as §1

[19] = molecular target: Neu5Ac(a2-6)Gal(b1-4)GlcNAc(b1-2)Man(a1-3)[Neu5Ac(a2-6)Gal(b1-4)GlcNAc(b1-2)Man(a1-6)]Man(b1-4)GlcNAc(b1-4)GlcNAc
Method in brief: as §1

[20] = molecular target: Neu5Ac(a2-6)Gal(b1-4)GlcNAc(b1-2)[Neu5Ac(a2-6)Gal(b1-4)GlcNAc(b1-4)]Man(a1-3)[GlcNAc(b1-4)][Neu5Ac(a2-6)Gal(b1-4)GlcNAc(b1-2)[Neu5Ac(a2-6)Gal(b1-4)GlcNAc(b1-6)]Man(a1-6)]Man(b1-4)GlcNAc(b1-4)GlcNAc
Method in brief: as §1

[21] = molecular target: Neu5Ac(a2-6)Gal(b1-4)GlcNAc(b1-6)GalNAc
Method in brief: as §1

[22] = molecular target: Neu5Ac(a2-6)Gal(b1-4)GlcNAc(b1-6)[Gal(b1-3)GlcNAc(b1-3)]Gal(b1-4)Glc
Method in brief: as §1

[23] = molecular target: Neu5Ac(a2-6)GalNAc(b1-4)GlcNAc6S
Method in brief: as §1

[24] = molecular target: Neu5Ac(a2-8)Neu5Ac(a2-8)Neu5Ac
Method in brief: as §1

[25] = molecular target: Neu5Gc(a2-3)Gal(b1-3)[Fuc(a1-4)]GlcNAc
Method in brief: as §1

[26] = molecular target: Neu5Gc(b2-6)Gal(b1-4)GlcNAc
Method in brief: as §1

B1: CvGal2 (Crassostrea virginica) (protein)
chain: MGSSHHHHHHSSGLVPRGSHMRIREAGKRKDTTKVYQIPDGLFPGQQVMLRGRVPWGSKSFSINFSATPRMGEGDILFHLNPRPSEGVCIRNALLNGSWGAEEKWQPYFPFDDGRSFSVKIEVTNDAFRTFVNGRPFVDFLHRTDFRAGKYLTLREGAEYYDVIFQSKPNIPLTTAIHNGMRIGKTIRIRGMCTAQDGFAINFNDNRNNIYFHFNARPAQRTVVRNSYFGSWGNEETAISKEFPFYPFLYFYASFVCMEDKFAVYVNDEHFIDFAHRGNPNNISVLQIKGSVNVLDTECLEPMGEDAMTEVDSGLENGDLFVLNGLMTERGKTFAVNFLNGFTENDDIALHFNPRKSTGEVVLNSRYGGAWQSEEKVALPGVFWSNRPLQVKVETKRNKFKIYVNGVDLAKYKIRGNVEDVHAVQVKGDVFLLETLLLKRLMKPVWERLTGGIRPGTWVTLQGTPKKNWQQFVVNFALDDTLDGDIAFHFNVRRGARQVVRNHRQSGAWGREETVTPFFAFDSEATFEIVFFVKEEKFLIYFNGKLFFEFVHRVPVERITHIYMDGDCNFYEPEVVI
In the case of B1, the “glycan array binding signal (z-score)” value [1] is reported as -0.32, the “glycan array binding signal (z-score)” value [2] is reported as -0.338 and the “glycan array binding signal (z-score)” value [3] is reported as -0.316. For the same binder, the “glycan array binding signal (z-score)” value [4] was -0.163, the “glycan array binding signal (z-score)” value [5] was 0.428 and the “glycan array binding signal (z-score)” value [6] was -0.345. For the same binder, the “glycan array binding signal (z-score)” value [7] was -0.33, the “glycan array binding signal (z-score)” value [8] was -0.345 and the “glycan array binding signal (z-score)” value [9] was -0.328. The “glycan array binding signal (z-score)” value [10] was -0.329, the “glycan array binding signal (z-score)” value [11] was -0.325 and the “glycan array binding signal (z-score)” value [12] was -0.333. For the same binder, the “glycan array binding signal (z-score)” value [13] was -0.328, the “glycan array binding signal (z-score)” value [14] was -0.338 and the “glycan array binding signal (z-score)” value [15] was -0.325. The “glycan array binding signal (z-score)” value [16] was -0.337, the “glycan array binding signal (z-score)” value [17] was -0.323 and the “glycan array binding signal (z-score)” value [18] was -0.339. For the same binder, the “glycan array binding signal (z-score)” value [19] was -0.305, the “glycan array binding signal (z-score)” value [20] was -0.336 and the “glycan array binding signal (z-score)” value [21] was -0.339. The “glycan array binding signal (z-score)” value [22] was -0.133, the “glycan array binding signal (z-score)” value [23] was -0.331 and the “glycan array binding signal (z-score)” value [24] was -0.335. The “glycan array binding signal (z-score)” value [25] was -0.338 and the “glycan array binding signal (z-score)” value [26] was -0.336.
